Assay results reported in the supplement of paper PMC11732987, “Enantioselective OTUD7B fragment discovery through chemoproteomics screening and high-throughput optimisation” (Communications Chemistry, 2025).
Unmarked numbers belong to inactive results.

Assays:
Experiment in all cases: log2 ratio of Biotin-Ahx-Ub-VS probe labelling (fragment/DMSO); higher = less target engagement (more negative = stronger competition), active = hit call of the paper (q ≤ 0.05, log2 ratio ≤ -1)
Settings in all cases: compound concentration: 200 uM; treatment time: 3 h
USP19 = molecular target: T1, USP19 (UniProt O94966)
T1 sequence (whole entry): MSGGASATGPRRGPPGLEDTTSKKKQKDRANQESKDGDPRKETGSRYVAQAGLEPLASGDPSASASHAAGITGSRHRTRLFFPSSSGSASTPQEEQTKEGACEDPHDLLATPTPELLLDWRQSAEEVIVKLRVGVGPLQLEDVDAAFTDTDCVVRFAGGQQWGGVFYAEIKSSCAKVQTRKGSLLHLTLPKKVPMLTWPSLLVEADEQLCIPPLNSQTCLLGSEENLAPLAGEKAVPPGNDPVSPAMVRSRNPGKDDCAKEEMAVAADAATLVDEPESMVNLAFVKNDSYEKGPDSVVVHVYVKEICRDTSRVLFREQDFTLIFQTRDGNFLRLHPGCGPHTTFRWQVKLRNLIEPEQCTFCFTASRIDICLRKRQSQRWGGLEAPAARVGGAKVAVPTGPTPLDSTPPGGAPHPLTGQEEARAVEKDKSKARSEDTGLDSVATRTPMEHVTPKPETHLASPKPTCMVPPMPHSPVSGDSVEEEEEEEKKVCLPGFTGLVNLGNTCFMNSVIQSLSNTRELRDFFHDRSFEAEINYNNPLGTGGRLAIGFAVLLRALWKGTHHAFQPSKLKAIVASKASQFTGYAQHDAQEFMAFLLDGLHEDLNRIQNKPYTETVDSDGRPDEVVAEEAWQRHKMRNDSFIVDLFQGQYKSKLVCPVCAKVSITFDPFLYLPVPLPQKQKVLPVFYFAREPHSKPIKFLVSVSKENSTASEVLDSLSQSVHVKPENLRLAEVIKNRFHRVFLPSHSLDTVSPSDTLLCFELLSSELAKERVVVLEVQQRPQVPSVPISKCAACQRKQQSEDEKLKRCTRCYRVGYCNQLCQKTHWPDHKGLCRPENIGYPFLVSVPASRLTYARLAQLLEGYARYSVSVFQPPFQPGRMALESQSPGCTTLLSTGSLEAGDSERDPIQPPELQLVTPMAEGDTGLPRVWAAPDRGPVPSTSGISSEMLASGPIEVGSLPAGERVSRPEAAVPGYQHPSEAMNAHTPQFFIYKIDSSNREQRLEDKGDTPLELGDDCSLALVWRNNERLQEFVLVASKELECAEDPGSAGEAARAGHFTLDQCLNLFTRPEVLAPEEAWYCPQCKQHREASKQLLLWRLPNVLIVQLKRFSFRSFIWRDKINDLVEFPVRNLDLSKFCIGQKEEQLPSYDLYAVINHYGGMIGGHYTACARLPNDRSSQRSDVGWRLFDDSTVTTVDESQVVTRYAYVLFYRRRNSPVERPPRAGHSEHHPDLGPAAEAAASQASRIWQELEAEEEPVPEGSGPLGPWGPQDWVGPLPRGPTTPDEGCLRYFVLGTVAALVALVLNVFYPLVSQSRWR
How it was run: (§1)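 The table lists average log2 ratios of fragment over vehicle, from an unpaired t-test on global-median-normalised Spectronaut label-free quantities. Proteins with ≥2 unique peptides were used. Samples were HEK293T lysate (495 µg) treated in triplicate with fragment at 200 µM or vehicle for 3 h, then with Biotin-Ahx-Ub-VS (0.5 µM final) for 1 h, with labelled DUBs NeutrAvidin-enriched and run by diaPASEF LC-MS/MS.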

USP22 = molecular target: T2, USP22 (UniProt Q9UPT9)
T2 sequence (whole entry): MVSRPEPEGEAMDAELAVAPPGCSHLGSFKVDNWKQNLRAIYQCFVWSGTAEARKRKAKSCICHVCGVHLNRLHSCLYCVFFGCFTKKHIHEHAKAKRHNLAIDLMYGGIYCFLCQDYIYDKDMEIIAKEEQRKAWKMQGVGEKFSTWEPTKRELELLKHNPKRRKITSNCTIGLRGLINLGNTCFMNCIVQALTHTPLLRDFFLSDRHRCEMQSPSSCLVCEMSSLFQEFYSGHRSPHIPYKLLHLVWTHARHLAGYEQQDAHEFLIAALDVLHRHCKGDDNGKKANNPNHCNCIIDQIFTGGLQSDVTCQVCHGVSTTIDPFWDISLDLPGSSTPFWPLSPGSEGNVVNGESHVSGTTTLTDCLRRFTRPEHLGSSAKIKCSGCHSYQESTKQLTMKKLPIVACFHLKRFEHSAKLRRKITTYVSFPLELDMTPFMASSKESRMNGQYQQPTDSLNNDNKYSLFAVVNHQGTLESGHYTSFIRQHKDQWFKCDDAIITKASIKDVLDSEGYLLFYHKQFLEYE
How it was run: as §1

USP24 = USP24 (UniProt Q9UPU5)
Chain of USP24 (Q9UPU5 whole entry): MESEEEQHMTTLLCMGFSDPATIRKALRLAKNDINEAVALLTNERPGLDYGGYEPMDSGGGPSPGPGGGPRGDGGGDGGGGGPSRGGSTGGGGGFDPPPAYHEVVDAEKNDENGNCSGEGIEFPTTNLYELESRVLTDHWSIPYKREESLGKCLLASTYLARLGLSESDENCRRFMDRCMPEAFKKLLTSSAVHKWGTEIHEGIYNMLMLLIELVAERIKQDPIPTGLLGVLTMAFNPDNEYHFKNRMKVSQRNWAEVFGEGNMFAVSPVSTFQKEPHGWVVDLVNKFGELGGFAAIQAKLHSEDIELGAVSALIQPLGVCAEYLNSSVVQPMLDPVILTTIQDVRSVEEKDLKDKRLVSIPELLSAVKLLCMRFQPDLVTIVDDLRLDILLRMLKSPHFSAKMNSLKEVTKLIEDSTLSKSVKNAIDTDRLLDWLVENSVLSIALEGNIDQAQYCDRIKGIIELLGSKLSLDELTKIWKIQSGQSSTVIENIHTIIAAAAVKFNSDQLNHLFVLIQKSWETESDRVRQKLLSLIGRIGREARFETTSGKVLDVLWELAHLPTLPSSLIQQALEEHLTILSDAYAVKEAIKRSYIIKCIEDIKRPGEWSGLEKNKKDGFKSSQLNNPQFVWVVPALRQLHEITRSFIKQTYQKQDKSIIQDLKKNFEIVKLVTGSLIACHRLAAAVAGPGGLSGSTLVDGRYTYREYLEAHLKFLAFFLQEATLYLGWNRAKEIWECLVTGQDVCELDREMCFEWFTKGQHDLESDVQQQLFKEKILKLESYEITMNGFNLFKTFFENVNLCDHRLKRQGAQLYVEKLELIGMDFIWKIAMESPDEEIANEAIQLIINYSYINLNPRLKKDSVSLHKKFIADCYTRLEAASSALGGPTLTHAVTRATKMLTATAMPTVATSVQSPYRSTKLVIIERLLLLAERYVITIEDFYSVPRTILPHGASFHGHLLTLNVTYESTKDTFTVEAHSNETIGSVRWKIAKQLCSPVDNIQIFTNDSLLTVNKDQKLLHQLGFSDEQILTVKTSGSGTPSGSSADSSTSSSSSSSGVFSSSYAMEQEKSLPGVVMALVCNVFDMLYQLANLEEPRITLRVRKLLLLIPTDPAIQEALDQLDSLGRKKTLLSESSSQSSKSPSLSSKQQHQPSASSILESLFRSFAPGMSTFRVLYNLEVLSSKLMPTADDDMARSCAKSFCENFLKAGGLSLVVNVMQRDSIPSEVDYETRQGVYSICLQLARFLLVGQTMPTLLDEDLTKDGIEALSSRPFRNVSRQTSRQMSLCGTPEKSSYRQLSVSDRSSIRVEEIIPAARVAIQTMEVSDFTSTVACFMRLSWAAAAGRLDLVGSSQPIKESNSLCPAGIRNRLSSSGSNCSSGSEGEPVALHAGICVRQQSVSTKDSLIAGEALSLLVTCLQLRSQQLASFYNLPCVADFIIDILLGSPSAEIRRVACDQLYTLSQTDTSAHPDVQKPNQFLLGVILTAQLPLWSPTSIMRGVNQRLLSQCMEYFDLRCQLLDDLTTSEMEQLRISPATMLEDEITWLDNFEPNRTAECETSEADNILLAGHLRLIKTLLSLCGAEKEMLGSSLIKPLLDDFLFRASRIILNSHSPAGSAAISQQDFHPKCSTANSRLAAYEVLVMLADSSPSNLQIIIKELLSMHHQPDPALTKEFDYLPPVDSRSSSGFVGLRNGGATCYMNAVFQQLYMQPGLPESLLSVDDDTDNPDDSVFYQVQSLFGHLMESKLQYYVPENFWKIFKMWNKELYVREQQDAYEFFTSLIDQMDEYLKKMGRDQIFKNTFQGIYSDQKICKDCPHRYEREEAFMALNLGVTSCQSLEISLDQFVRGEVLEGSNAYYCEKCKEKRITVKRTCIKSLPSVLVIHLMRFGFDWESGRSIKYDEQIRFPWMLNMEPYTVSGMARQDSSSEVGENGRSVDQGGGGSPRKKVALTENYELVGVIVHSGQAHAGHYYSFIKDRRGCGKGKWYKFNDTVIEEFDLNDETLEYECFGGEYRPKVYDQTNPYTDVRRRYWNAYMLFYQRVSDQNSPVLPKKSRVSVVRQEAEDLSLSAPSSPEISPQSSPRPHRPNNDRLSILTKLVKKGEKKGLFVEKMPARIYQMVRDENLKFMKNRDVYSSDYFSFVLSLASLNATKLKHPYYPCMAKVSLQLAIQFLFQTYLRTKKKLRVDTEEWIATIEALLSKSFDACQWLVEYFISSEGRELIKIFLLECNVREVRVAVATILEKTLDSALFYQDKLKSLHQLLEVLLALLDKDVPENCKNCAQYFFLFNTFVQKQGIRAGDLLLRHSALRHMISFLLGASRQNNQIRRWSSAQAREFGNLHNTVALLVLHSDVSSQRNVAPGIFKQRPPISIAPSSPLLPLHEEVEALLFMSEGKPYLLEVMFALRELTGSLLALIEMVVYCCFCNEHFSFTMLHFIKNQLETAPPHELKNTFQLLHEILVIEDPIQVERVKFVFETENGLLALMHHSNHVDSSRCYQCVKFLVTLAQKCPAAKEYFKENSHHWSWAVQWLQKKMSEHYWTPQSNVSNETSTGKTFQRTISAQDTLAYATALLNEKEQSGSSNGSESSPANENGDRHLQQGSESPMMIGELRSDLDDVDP
How it was run: as §1

USP25 = molecular target: T3, USP25 (UniProt Q9UHP3)
T3 sequence (whole entry): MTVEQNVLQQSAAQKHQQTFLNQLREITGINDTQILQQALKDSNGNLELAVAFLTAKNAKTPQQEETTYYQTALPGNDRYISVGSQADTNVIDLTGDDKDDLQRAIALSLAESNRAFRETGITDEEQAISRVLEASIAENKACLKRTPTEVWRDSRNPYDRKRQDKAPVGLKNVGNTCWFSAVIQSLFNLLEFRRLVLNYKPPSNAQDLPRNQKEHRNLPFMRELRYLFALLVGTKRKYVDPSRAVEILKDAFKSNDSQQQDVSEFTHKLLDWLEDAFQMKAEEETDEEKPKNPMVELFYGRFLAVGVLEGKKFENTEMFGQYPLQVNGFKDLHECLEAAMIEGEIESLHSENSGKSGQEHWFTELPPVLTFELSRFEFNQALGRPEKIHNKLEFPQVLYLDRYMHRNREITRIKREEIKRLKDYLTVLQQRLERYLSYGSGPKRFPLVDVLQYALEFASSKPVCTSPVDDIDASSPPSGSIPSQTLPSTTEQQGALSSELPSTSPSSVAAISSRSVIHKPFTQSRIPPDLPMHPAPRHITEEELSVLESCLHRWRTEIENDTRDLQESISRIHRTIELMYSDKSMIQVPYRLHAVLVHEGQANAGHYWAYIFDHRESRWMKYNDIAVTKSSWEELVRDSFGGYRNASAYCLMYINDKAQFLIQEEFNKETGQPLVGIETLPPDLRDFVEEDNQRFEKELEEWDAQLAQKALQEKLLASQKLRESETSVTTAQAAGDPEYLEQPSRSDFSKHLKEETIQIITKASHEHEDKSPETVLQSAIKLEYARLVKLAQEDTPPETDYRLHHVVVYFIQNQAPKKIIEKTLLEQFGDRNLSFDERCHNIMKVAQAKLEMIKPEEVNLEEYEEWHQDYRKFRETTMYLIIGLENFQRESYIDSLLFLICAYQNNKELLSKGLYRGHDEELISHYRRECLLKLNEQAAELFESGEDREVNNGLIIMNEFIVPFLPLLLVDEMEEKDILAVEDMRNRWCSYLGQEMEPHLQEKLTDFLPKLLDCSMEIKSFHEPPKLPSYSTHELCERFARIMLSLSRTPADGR
How it was run: as §1

USP28 = molecular target: T4, USP28 (UniProt Q96RU2)
T4 sequence (whole entry): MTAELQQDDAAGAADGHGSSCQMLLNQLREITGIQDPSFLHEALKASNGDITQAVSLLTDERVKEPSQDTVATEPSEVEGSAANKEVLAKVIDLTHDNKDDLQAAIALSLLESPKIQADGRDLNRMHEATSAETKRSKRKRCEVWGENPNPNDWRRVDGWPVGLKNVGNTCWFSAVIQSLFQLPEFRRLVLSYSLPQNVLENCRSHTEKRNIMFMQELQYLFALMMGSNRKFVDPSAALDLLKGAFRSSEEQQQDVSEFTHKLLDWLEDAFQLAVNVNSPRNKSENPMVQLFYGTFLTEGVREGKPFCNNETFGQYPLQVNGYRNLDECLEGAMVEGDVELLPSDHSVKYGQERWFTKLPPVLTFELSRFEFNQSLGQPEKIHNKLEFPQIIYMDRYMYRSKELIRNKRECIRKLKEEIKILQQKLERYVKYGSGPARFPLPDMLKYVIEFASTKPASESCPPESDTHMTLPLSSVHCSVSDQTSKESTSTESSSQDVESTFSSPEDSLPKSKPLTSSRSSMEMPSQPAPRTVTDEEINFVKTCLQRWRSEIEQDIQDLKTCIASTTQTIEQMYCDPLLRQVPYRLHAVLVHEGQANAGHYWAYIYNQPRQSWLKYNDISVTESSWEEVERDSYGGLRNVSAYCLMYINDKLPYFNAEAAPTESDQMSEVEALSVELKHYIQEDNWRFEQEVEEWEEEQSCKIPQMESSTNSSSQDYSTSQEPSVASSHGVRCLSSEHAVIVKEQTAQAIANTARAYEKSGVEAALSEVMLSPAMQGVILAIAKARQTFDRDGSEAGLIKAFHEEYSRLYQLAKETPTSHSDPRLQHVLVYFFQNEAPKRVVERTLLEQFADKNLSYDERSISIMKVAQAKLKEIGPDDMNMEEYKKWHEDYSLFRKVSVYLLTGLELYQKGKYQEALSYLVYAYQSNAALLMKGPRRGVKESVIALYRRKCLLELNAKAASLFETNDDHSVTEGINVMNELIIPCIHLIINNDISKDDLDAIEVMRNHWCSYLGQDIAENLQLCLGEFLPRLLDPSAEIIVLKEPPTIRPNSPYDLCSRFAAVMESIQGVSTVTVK
How it was run: as §1

SMILES: O=C(CCl)NC1CCOc2ccccc21 (stereo not given)
- log2 ratio of Biotin-Ahx-Ub-VS probe labelling (USP19): -0.918
- log2 ratio of Biotin-Ahx-Ub-VS probe labelling (USP22): -0.51
- log2 ratio of Biotin-Ahx-Ub-VS probe labelling (USP24): -1.01 (active)
- log2 ratio of Biotin-Ahx-Ub-VS probe labelling (USP25): -1.23 (active)
- log2 ratio of Biotin-Ahx-Ub-VS probe labelling (USP28): -1.6 (active)
